# Measured values as given in PubChem BioAssay AID2284072 (EPA ToxCast).
# Calls of active or inactive are those of the source. The calls were made as follows: active = hit-call score of the fitted dose curve at least 0.9, where 1 is the maximum; inactive = score below 0.9.
# Target: human CK2 (alpha1/alpha2/beta) Other Protein Kinase, CSNK2A1 (gene 1457) (UniProt P68400)
# Test: ERF_TW_ENZ_hCSNK2A1: Eurofins (ERF) Enzymatic Radiometric [10 uM ATP] Assay for human CK2 (alpha1/alpha2/beta) Other Protein Kinase
# Procedure: ERF_TW_ENZ_hCSNK2A1 is a biochemical, single-readout assay that uses extracted gene-proteins in a cell-free assay. Measurements were taken 0.5 hour after chemical dosing in a 96-well plate. See CK2 (alpha1/alpha2/beta) Human Other Protein Kinase Enzymatic Radiometric Assay [10 uM ATP], Panlabs.ERF_TW_ENZ_hCSNK2A1 is an assay component calculated from the ERF_TW_ENZ_hCSNK2A1 assay. It is designed to measure enzyme activity using a type of enzyme reporter as detected by scintillation counting with radiometry technology.Data from the assay component ERF_TW_ENZ_hCSNK2A1 was analyzed at the assay endpoint, ERF_TW_ENZ_hCSNK2A1, in the positive analysis fitting direction relative to DMSO as the negative control and baseline of activity. Using a type of enzyme reporter, loss-of-signal activity can be used to understand changes in enzymatic activity as they relate to gene CSNK2A1. To generalize the intended target to other relatable targets, this assay endpoint is annotated to the kinase intended target family, where the subfamily is serine/threonine kinase.
# CK2a1(h) is incubated with 20mM HEPES pH7.4, 0.15M NaCl, 0.1mM EDTA, 5mM DTT, 0.1% Triton X-100, 165 uM […], 10 mM MgAcetate and [gamma-33P-ATP] (specific activity and concentration as required). The reaction is 17 initiated by the addition of the Mg/ATP mix. […]
# Sequence of human CK2 (alpha1/alpha2/beta) Other Protein Kinase, CSNK2A1 (gene 1457) (P68400 whole entry, looked up): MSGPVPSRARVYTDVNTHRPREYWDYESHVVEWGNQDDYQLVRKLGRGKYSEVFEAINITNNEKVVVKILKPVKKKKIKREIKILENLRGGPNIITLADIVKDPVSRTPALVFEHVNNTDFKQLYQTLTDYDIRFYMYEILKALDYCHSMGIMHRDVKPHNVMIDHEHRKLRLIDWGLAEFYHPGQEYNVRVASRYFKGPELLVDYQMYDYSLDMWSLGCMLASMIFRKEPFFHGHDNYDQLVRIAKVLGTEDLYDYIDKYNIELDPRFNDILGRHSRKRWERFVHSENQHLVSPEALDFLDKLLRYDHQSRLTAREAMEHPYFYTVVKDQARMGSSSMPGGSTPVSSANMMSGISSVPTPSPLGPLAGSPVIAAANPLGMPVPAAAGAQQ
row,SMILES,AC50
1,O=C(/C=C/c1ccc(O)cc1)CC(=O)/C=C/c1ccc(O)cc1,2.25 µM (active)
